Data on 3 compounds can be found in PubChem BioAssay (EPA / NIEHS).

Each structure is given as a SMILES string. Activity calls are given as the source filed them. Rule for the calls: active = hit-call score of the fitted dose curve at least 0.9, where 1 is the maximum; inactive = score below 0.9.

Conditions in all cases: mRNA level, 48 h; actives raise or lower the signal
Read-out in test [1]: CYP4A11 (gene 1579)
Briefly: LTEA_HepaRG_CYP4A11: Life Technologies and Expression Analysis (LTEA) Assay for CYP4A11 using HepaRG (AID 2283486). In a few lines:
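Readout is CYP4A11 mRNA induction or suppression (qRT-PCR, ACTB/GAPDH/POLR2A normalization) in human HepaRG cells after 48 h chemical treatment, concentrations to 100 uM in 0.5% DMSO, fitted bidirectionally against vehicle.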

Read-out in test [2]: Cytochrome P450 3A4 (Homo sapiens) (UniProt P08684)
Briefly: LTEA_HepaRG_CYP3A4: Life Technologies and Expression Analysis (LTEA) Assay for CYP3A4 using HepaRG (AID 2283487). In a few lines:
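Differentiated HepaRG cells in serum-free induction medium exposed in duplicate for 48 h to 8 half-log concentrations up to 100 uM in 0.5% DMSO. CYP3A4 mRNA measured by qRT-PCR normalized to ACTB, GAPDH and POLR2A; bidirectional fit versus DMSO.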

Read-out in test [3]: DNA damage-inducible transcript 3 (DDIT3), DDIT3 (gene 1649)
The test is described as follows: LTEA_HepaRG_DDIT3: Life Technologies and Expression Analysis (LTEA) Assay for DNA damage-inducible transcript 3 (DDIT3) using HepaRG (AID 2283488). In a few lines: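 HepaRG plated 48 h, switched to serum-free induction medium, dosed 48 h (100 uM top, half-log, 8 pts, 0.5% DMSO, n=2); RNA isolated; DDIT3 by qRT-PCR; bidirectional curve fit vs DMSO.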

Read-out in test [4]: Pro-epidermal growth factor (Homo sapiens) (UniProt P01133)
Briefly: LTEA_HepaRG_EGF: Life Technologies and Expression Analysis (LTEA) Assay for Epidermal growth factor (EGF) using HepaRG (AID 2283489). In a few lines: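 EGF expression changes in human HepaRG cells are scored by bidirectional fitting relative to 0.5% DMSO controls. Chemicals are tested at eight half-log concentrations up to 100 uM for 48 h in serum-free induction medium.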

Read-out in test [5]: Early growth response protein 1 (EGR1) transcription factor, EGR1 (gene 1958)
The test is described as follows: LTEA_HepaRG_EGR1: Life Technologies and Expression Analysis (LTEA) Assay for Early growth response protein 1 (EGR1) transcription factor using HepaRG (AID 2283490). In a few lines: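 Read-out is EGR1 mRNA level by qRT-PCR, normalized to three housekeeping genes and analysed for gain or loss of signal against 0.5% DMSO. Source cells: human HepaRG, treated 48 h at up to 100 uM in half-log dilutions.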

Read-out in test [6]: Ezrin (EZR), EZR (gene 7430)
The test is described as follows: LTEA_HepaRG_EZR: Life Technologies and Expression Analysis (LTEA) Assay for Ezrin (EZR) using HepaRG (AID 2283491). In a few lines:
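Differentiated human HepaRG cells, 48 h after plating, were exposed in serum-free induction medium for 48 hours to eight half-log concentrations up to 100 uM in 0.5% DMSO. EZR mRNA was measured by TaqMan qRT-PCR, normalized to ACTB, GAPDH and POLR2A, and fitted bidirectionally against DMSO.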

Read-out in test [7]: Cytochrome P450 3A7 (Homo sapiens) (UniProt P24462)
The test is described as follows: LTEA_HepaRG_CYP3A7: Life Technologies and Expression Analysis (LTEA) Assay for CYP3A7 using HepaRG (AID 2283492). In a few lines:
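Cells were thawed, plated, cultured 48 h, then treated for a further 48 h with chemicals (eight-point half-log series from 100 uM, 0.5% DMSO). RNA was isolated and CYP3A7 expression quantified by qRT-PCR normalised to ACTB, GAPDH and POLR2A.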

Read-out in test [8]: CYP3A5 (gene 1577)
Briefly: LTEA_HepaRG_CYP3A5: Life Technologies and Expression Analysis (LTEA) Assay for CYP3A5 using HepaRG (AID 2283493). In a few lines:
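HepaRG plated 48 h, switched to serum-free induction medium, chemicals added 48 h (max 100 uM, half-log, 0.5% DMSO). RNA isolated; CYP3A5 by TaqMan qRT-PCR. Gain/loss vs DMSO.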

Read-out in test [9]: Fatty Acid-Binding Protein 1 (FABP1), FABP1 (gene 2168)
The test is described as follows: LTEA_HepaRG_FABP1: Life Technologies and Expression Analysis (LTEA) Assay for Fatty Acid-Binding Protein 1 (FABP1) using HepaRG (AID 2283494). In a few lines: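 HepaRG, 48 h post-plating switched to serum-free induction medium, then dosed 48 h (duplicate, 8 pts, ≤100 uM, 0.5% DMSO). RNA → Fluidigm TaqMan qRT-PCR, FABP1 normed to ACTB/GAPDH/POLR2A. Bidirectional curve fit vs DMSO.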

Read-out in test [10]: Cytochrome P450 4A22 (Homo sapiens) (UniProt Q5TCH4)
Briefly: LTEA_HepaRG_CYP4A22: Life Technologies and Expression Analysis (LTEA) Assay for Cytochrome P450 4A22 (CYP4A22) using HepaRG (AID 2283495). In a few lines: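 Cryopreserved HepaRG cells, plated and cultured 48 h, then switched to serum-free induction medium and treated 48 h (duplicates, up to 100 uM, half-log steps, 0.5% DMSO). Expression change of CYP4A22 was fitted bidirectionally against vehicle.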

Read-out in test [11]: Cytochrome P450 7A1 (Homo sapiens) (UniProt P22680)
The test is described as follows: LTEA_HepaRG_CYP7A1: Life Technologies and Expression Analysis (LTEA) Assay for Cytochrome P450 7A1 (CYP7A1) using HepaRG (AID 2283496). In a few lines: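 HepaRG cells plated 48 h, then switched to serum-free induction medium and exposed in duplicate for 48 h to 8-point half-log series from 100 uM in 0.5% DMSO. CYP7A1 mRNA by qRT-PCR (TaqMan), normalized to ACTB/GAPDH/POLR2A; bidirectional fit versus DMSO.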

Read-out in test [12]: Glutathione S-Transferase (GSTA2), GSTA2 (gene 2939)
Briefly: LTEA_HepaRG_GSTA2: Life Technologies and Expression Analysis (LTEA) Assay for Glutathione S-Transferase (GSTA2) using HepaRG (AID 2283497). In a few lines: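 HepaRG, 48 h dosing, 8-pt half-log CRC from 100 uM, 0.5% DMSO vehicle, n=2; RNA → Fluidigm TaqMan qRT-PCR; GSTA2 vs ACTB/GAPDH/POLR2A; gain/loss fit vs DMSO.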

Read-out in test [13]: growth arrest and DNA damage 45 (GADD45G), GADD45G (gene 10912)
The test is described as follows: LTEA_HepaRG_GADD45G: Life Technologies and Expression Analysis (LTEA) Assay for growth arrest and DNA damage 45 (GADD45G) using HepaRG (AID 2283499). In a few lines:
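Human hepatic HepaRG line treated 48 h with chemicals (eight concentrations, half-log steps from 100 uM); transcript induction or repression of GADD45G scored by qRT-PCR versus DMSO vehicle.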

Read-out in test [14]: Glutamate-cysteine ligase regulatory (GCLM), GCLM (gene 2730)
The test is described as follows: LTEA_HepaRG_GCLM: Life Technologies and Expression Analysis (LTEA) Assay for Glutamate-cysteine ligase regulatory (GCLM) using HepaRG (AID 2283500). In a few lines:
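Cells were plated, cultured 48 h, switched to serum-free induction medium, then dosed in duplicate for 48 h at eight half-log concentrations up to 100 uM. RNA was then profiled by qRT-PCR; gain or loss versus DMSO was fitted.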

Read-out in test [15]: Glutathione S-transferase M3 (GSTM3), GSTM3 (gene 2947)
The test is described as follows: LTEA_HepaRG_GSTM3: Life Technologies and Expression Analysis (LTEA) Assay for Glutathione S-transferase M3 (GSTM3) using HepaRG (AID 2283501). In a few lines:
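Changes in GSTM3 expression, an oxidative-stress marker, were scored by bidirectional curve fitting against 0.5% DMSO vehicle. Human HepaRG cultures received chemicals for 48 h in duplicate, highest concentration 100 uM with half-log dilutions.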

Read-out in test [16]: Heat shock 70 kDa protein 1 (HSPA1A), gene 3303
Briefly: LTEA_HepaRG_HSPA1A: Life Technologies and Expression Analysis (LTEA) Assay for Heat shock 70 kDa protein 1 (HSPA1A) using HepaRG (AID 2283502). In a few lines: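 Readout is HSPA1A transcript level by microfluidic qRT-PCR, normalized to three housekeeping genes and analysed for gain or loss of signal relative to 0.5% DMSO. Human HepaRG cultures received test chemicals for 48 h at up to 100 uM.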

Read-out in test [17]: Hypoxia-inducible factor 1-alpha (Homo sapiens) (UniProt Q16665)
Briefly: LTEA_HepaRG_HIF1A: Life Technologies and Expression Analysis (LTEA) Assay for Hypoxia-inducible factor 1 (HIF1A) Trancription factor using HepaRG (AID 2283503). In a few lines: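 Differentiated HepaRG cells in serum-free induction medium exposed 48 h, in duplicate, to 8-point half-log series from 100 uM in 0.5% DMSO. HIF1A mRNA measured by TaqMan qRT-PCR, normalized to ACTB/GAPDH/POLR2A, fitted bidirectionally versus DMSO.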

Read-out in test [18]: 3-Hydroxy-3-Methylglutaryl-CoA Synthase 2 (HMGCS2), HMGCS2 (gene 3158)
The test is described as follows: LTEA_HepaRG_HMGCS2: Life Technologies and Expression Analysis (LTEA) Assay for 3-Hydroxy-3-Methylglutaryl-CoA Synthase 2 (HMGCS2) using HepaRG (AID 2283504). In a few lines:
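Expression of HMGCS2 in human HepaRG liver cells is measured by qRT-PCR 48 h after dosing (highest 100 uM, half-log series, 0.5% DMSO). Values come from bidirectional concentration-response fitting with DMSO as baseline.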

Read-out in test [19]: HGF (gene 3082)
The test is described as follows: LTEA_HepaRG_HGF: Life Technologies and Expression Analysis (LTEA) Assay for Hepatocyte Growth Facto (HGF) using HepaRG (AID 2283505). In a few lines:
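Gain or loss of HGF mRNA in human HepaRG liver cells after 48 h chemical exposure; eight concentrations up to 100 uM with 0.5% DMSO vehicle, quantified by TaqMan qRT-PCR.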

Read-out in test [20]: Glutamate-cysteine ligase catalytic (GCLC), GCLC (gene 2729)
Briefly: LTEA_HepaRG_GCLC: Life Technologies and Expression Analysis (LTEA) Assay for Glutamate-cysteine ligase catalytic (GCLC) using HepaRG (AID 2283498). In a few lines:
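Read-out is GCLC transcript level by Fluidigm-based TaqMan qRT-PCR, normalized to three housekeeping genes and fitted in both directions relative to 0.5% DMSO. Human HepaRG cells received chemicals for 48 h, up to 100 uM.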

Chain of Cytochrome P450 3A4 (Homo sapiens) (P08684 whole entry, looked up): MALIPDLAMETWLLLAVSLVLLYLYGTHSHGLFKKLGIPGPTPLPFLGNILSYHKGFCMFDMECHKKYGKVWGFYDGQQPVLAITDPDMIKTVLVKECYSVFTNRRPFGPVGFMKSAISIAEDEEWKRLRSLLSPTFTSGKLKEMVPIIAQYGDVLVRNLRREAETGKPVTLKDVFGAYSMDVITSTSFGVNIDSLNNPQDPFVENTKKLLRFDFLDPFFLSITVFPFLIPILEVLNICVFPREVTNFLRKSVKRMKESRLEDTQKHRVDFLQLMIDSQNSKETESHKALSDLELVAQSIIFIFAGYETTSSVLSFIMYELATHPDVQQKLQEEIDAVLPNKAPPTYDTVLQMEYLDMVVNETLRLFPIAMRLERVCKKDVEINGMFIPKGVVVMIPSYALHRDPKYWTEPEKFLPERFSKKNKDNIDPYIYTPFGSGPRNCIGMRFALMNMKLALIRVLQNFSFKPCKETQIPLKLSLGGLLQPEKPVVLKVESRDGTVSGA
Chain of Hypoxia-inducible factor 1-alpha (Homo sapiens) (Q16665 whole entry, looked up): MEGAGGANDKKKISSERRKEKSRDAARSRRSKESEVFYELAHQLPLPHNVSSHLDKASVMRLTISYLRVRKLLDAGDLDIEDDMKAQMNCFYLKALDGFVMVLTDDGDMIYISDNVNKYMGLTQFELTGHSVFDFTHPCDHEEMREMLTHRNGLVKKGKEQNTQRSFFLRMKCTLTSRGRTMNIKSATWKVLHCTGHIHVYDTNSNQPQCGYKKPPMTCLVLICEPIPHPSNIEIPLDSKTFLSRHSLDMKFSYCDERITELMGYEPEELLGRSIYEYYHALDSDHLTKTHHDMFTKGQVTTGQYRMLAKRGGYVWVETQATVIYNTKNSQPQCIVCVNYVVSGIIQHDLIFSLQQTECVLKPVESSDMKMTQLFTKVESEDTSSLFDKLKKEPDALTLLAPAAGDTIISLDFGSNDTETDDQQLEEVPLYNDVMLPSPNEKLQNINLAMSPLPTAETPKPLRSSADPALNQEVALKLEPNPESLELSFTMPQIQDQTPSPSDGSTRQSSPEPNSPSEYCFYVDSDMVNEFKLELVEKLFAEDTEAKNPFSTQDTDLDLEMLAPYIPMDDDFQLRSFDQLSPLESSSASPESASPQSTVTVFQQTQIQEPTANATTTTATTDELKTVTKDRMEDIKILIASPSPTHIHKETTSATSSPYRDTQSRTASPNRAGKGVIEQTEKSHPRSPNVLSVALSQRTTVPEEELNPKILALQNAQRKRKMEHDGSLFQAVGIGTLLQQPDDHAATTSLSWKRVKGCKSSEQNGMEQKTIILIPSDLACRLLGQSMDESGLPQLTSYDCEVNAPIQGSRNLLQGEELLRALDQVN
Chain of Cytochrome P450 3A7 (Homo sapiens) (P24462 whole entry, looked up): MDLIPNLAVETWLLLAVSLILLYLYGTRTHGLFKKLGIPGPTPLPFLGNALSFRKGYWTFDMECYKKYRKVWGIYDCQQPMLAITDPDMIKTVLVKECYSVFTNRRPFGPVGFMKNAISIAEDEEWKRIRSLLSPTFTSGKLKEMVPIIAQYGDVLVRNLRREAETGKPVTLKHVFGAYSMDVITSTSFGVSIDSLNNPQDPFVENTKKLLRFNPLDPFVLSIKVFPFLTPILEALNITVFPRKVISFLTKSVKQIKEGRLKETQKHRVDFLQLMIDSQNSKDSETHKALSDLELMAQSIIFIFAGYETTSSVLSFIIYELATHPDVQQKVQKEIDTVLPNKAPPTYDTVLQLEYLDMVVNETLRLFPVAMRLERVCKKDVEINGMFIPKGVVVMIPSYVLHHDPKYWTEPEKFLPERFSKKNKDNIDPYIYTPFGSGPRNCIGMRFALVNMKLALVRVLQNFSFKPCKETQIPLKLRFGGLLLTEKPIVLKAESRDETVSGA

As for `COS(=O)(=O)OC`, the compound was called inactive in test [1], in test [2], in test [3], in test [4], in test [5] and in test [6]. Moreover, the compound was classed as inactive in test [7], in [8], in test [9], in [10], in test [11] and in test [12]. The compound was called inactive in [13], in test [14], in [15], in [16], in test [17] and in test [18]. In addition, in test [19], the outcome was inactive.

`Cc1ccccc1CO[C@@H]1C[C@@]2(C(C)C)CC[C@]1(C)O2`: the compound was called inactive in [1], in test [3], in [4], in test [5], in test [6] and in test [7]. Also, the outcome in [8], in [9], in test [10], in test [11], in test [12] and in test [20] was inactive. For the same compound, the call in [14], in test [15], in test [17], in test [18] and in test [19] was inactive. Moreover, the half-maximal activity concentration (AC50) is 23.1 µM (active) in test [2] and 50 µM (active) in test [16].

For `O=C(O)C(F)(F)C(F)(F)C(F)(F)C(F)(F)C(F)(F)C(F)(F)C(F)(F)C(F)(F)C(F)(F)F`, the AC50 in test [1] is 81.5 µM (active); in test [2], 75.8 µM (active); in [3] it was 17 µM (active); in test [4], 76.1 µM (active); in test [6] it was 11.5 µM (active); in [7], 80.3 µM (active). For the same compound, the AC50 was 94.1 µM (active) in test [8]; 33.7 µM (active) in test [9]; 79.7 µM (active) in test [10]; 27.6 µM (active) in [11]; 35.5 µM (active) in [12]; 19.4 µM (active) in test [13]. Also, the AC50 in [15] is 74.8 µM (active); in test [18], 34 µM (active); in test [19], 89.8 µM (active). The outcome in [5], in test [14], in [16] and in test [17] was inactive.

The AC50 is the midpoint of the concentration-response curve, whichever way the signal moves.
